Assay results: PubChem BioAssay (NCATS)
Inconclusive results are not listed. Activity calls are given as the source filed them. Calls follow the shape of the dose curve; as a rule, active = well fitted curve in the direction sought with a large enough effect; inconclusive = small, poorly fitted or top-dose-only effect, or another doubt; inactive = no such curve, though single readings can be large; an effect the other way counts as inactive or inconclusive.

Columns and labels:
[1] = target: Glutathione peroxidase 1 (Homo sapiens) (UniProt P07203); assay: Primary qHTS Assay for Inhibitors of Recombinant Selenoprotein Glutathione Peroxidase 1 (GPX1) (AID 1845191); also: nearly all actives have a fitted effect of over 65% in size
Glutathione peroxidase 1 (Homo sapiens), sequence (P07203 whole entry, looked up): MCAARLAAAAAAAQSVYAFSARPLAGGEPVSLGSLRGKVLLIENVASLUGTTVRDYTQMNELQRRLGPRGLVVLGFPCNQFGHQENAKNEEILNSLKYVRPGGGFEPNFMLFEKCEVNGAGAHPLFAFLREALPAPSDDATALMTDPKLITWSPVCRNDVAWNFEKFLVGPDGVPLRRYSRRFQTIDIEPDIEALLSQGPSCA
In short: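 GR-coupled readout: NADPH consumption tracked by fluorescence, ex 340/em 450 nm, at t=0 and after 15 min at RT. Final mix 10 nM GPX1, 1 mM GSH, 0.5 mM CHP, 0.5 mM NADPH, 100 nM GR, 0.01% BSA, following 30 min enzyme–compound preincubation.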

[2] = target: Phospholipid hydroperoxide glutathione peroxidase GPX4 (Homo sapiens) (UniProt P36969); assay: Primary qHTS Assay for Inhibitors of Recombinant Selenoprotein Glutathione Peroxidase 4 (GPX4) (AID 1845192); also: nearly all actives have a fitted effect of over 65% in size
Phospholipid hydroperoxide glutathione peroxidase GPX4 (Homo sapiens), sequence (P36969 whole entry, looked up): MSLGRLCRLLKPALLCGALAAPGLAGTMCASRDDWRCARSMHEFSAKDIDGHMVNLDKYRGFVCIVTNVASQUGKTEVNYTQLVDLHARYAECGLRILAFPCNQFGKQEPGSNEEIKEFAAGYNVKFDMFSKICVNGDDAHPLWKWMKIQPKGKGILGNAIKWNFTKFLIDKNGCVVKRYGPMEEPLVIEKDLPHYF
In short: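 Steps: GPX4 plus compound, 30 min RT; add GR/GSH/NADPH master mix; start with cumene hydroperoxide; read 340/450 nm fluorescence at 0 and 15 min. Finals were 200 nM GPX4, 1 mM GSH, 0.5 mM CHP, 0.5 mM NADPH, 100 nM GR.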

[3] = Quantitative High-Throughput drug screen in 47 multiple myeloma cell lines against the NCATS MIPE library collection: FR4_PLB cell viability assay (AID 1918924; also: nearly all actives have a fitted effect of over 35% in size; also: potency is read from the fitted curve at half-maximal effect)
In short: (§1)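 We plated 500 myeloma cells per well, pinned in MIPE 4.0 compounds, and incubated for 48 hours at 37C. ATP was then quantified with CellTiter-Glo, with DMSO and media-only wells defining 100% and 0%.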

[4] = Quantitative High-Throughput drug screen in 47 multiple myeloma cell lines against the NCATS MIPE library collection: EJM_DSMZ cell viability assay (AID 1918926; also: nearly all actives have a fitted effect of over 30% in size; also: potency is read from the fitted curve at half-maximal effect)
In short: (§2)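 Steps: seed 500 cells per well; pin-transfer MIPE 4.0 library; incubate 48 h at 37C, 5% CO2, humidified; add CellTiter-Glo, 5 min room temperature; read luminescence.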

[5] = Quantitative High-Throughput drug screen in 47 multiple myeloma cell lines against the NCATS MIPE library collection: ARD_JJKsccE7 cell viability assay (AID 1918929; also: potency is read from the fitted curve at half-maximal effect)
In short: as §2

[6] = Quantitative High-Throughput drug screen in 47 multiple myeloma cell lines against the NCATS MIPE library collection: KMM1_JCRB cell viability assay (AID 1918960); also: nearly all actives have a fitted effect of over 30% in size; also: potency is read from the fitted curve at half-maximal effect
In short: (§3)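 Cell viability inhibition in this qHTS is measured via ATP content (CellTiter-Glo) after 48 h drug exposure at 37 °C. Wells hold 500 cells; DMSO-treated wells define 100% and medium-only wells 0%.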

[7] = Quantitative High-Throughput drug screen in 47 multiple myeloma cell lines against the NCATS MIPE library collection: KHM11_PLB cell viability assay (AID 1918962); also: nearly all actives have a fitted effect of over 35% in size; also: potency is read from the fitted curve at half-maximal effect
In short: as §1

[8] = Quantitative High-Throughput drug screen in 47 multiple myeloma cell lines against the NCATS MIPE library collection: INA6_PLB cell viability assay (AID 1918965; also: nearly all actives have a fitted effect of over 55% in size; also: potency is read from the fitted curve at half-maximal effect)
In short: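 Viability readout: CellTiter-Glo luminescence following 5 min room-temperature incubation with reagent. Prior exposure: 48 h, 37C, humidified 5% CO2, 500 cells per well.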

[9] = Quantitative High-Throughput drug screen in 47 multiple myeloma cell lines against the NCATS MIPE library collection: JJN3_DSMZ cell viability assay (AID 1918966; also: nearly all actives have a fitted effect of over 50% in size; also: potency is read from the fitted curve at half-maximal effect)
In short: as §2

[10] = target: Luciferin 4-monooxygenase (Photinus pyralis) (UniProt P08659); assay: Primary firefly luciferase (FLuc) qHTS assay for identification of artifact compounds. (AID 1845220); details: outcome: dose series up to 54.1 µM unless noted; also: nearly all actives have a fitted effect of over 60% in size
In short: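 D-luciferin and ATP (10 uM each, final) in Tris acetate buffer pH 7.6 were incubated with compounds for 15 min at room temperature. The reaction was started with 10 nM Photinus pyralis luciferase and luminescence read after 5 min. Percent inhibition was fitted to a 4-parameter Hill equation.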

[11] = Primary fluorescence-based thiol-reactive (MSTI) qHTS assay for identification of artifact compounds. (AID 1845221);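 also: series mostly up to about 54 µM; thiol-reactive compounds lower the probe fluorescence signal; nearly all actives have a fitted effect of over 65% in size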
In short: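 qHTS titration of compound; 4 uM MSTI, PBS pH 7.4, 2% DMSO; 1 h RT, dark; fluorescence 525/598 nm; normalized to Acetyl-MSTI and MSTI; 4-parameter Hill fit.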

[12] = system: Nanoluciferase (engineered Oplophorus gracilirostris luciferase); assay: Primary Nanoluciferase (NLuc) qHTS assay for identification of artifact compounds. (AID 1845222); also: series mostly up to about 54 µM
In short: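 Diluted conditioned medium from NLuc-expressing S16 cells treated with compounds for 15 min at room temperature, then Nano-Glo substrate added; luminescence read after 5 min. Percent inhibition versus no-enzyme and DMSO controls fitted to 4-parameter Hill equation.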

[13] = Primary redox qHTS assay for identification of artifact compounds. (AID 1845223)
In short: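 Redox-cycling detection via DTT (250 uM final) oxidation coupled to Amplex Red (25 uM)/HRP (250 mU/mL) in HBSS. 15 min preincubation plus 30 min after DTT, room temperature. Ex/Em 525/598 nm; 4-parameter Hill fit against DMSO and 10 uM DA3003.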

[14] = Quantitative High-Throughput drug screen in 47 multiple myeloma cell lines against the NCATS MIPE library collection: Delta47_JCRB cell viability assay (AID 1918925; also: nearly all actives have a fitted effect of over 45% in size; also: potency is read from the fitted curve at half-maximal effect)
In short: as §2

[15] = Quantitative High-Throughput drug screen in 47 multiple myeloma cell lines against the NCATS MIPE library collection: AMO1_DSMZ cell viability assay (AID 1918927; also: nearly all actives have a fitted effect of over 30% in size; also: potency is read from the fitted curve at half-maximal effect)
In short: as §2

[16] = Quantitative High-Throughput drug screen in 47 multiple myeloma cell lines against the NCATS MIPE library collection: JIM1_ECACC cell viability assay (AID 1918964; also: potency is read from the fitted curve at half-maximal effect)
In short: as §2

[17] = Quantitative High-Throughput drug screen in 47 multiple myeloma cell lines against the NCATS MIPE library collection: ARP1_JJKsccF8 cell viability assay (AID 1918928; also: nearly all actives have a fitted effect of over 40% in size; also: potency is read from the fitted curve at half-maximal effect)
In short: as §3

[18] = Quantitative High-Throughput drug screen in 47 multiple myeloma cell lines against the NCATS MIPE library collection: Karpas620_DSMZ cell viability assay (AID 1918959); also: nearly all actives have a fitted effect of over 30% in size; also: potency is read from the fitted curve at half-maximal effect
In short: as §1

[19] = Quantitative High-Throughput drug screen in 47 multiple myeloma cell lines against the NCATS MIPE library collection: JIM3_ECACC cell viability assay (AID 1918963; also: nearly all actives have a fitted effect of over 35% in size; also: potency is read from the fitted curve at half-maximal effect)
In short: as §1

Measured: Potency

CN(C)[C@@H]1C(=O)C(C(N)=O)=C(O)[C@@]2(O)C(=O)C3=C(O)c4c(O)cccc4[C@@](C)(O)[C@H]3[C@H](O)[C@@H]12
inactive: [1] | [2] | [3] | [4] | [5] | [6] | [8]
active: [7] 7430 nM | [9] 9350 nM

CCNC(=O)CC1N=C(c2ccc(Cl)cc2)c2cc(OC)ccc2-n2c(C)nnc21 (stereo not given)
inactive: [1] | [2] | [10] | [11] | [12] | [13]
active: [14] 6620 nM | [15] 10500 nM | [5] 13200 nM | [16] 16600 nM | [8] 6620 nM

Cc1ccccc1-n1c(Cn2ncc3c(N)ncnc32)nc2cccc(C)c2c1=O
inactive: [1] | [10] | [11] | [12] | [13] | [9]
active: [3] 4690 nM | [14] 209 nM | [4] 16600 nM | [15] 148 nM | [17] 4690 nM | [5] 118 nM | [18] 37.2 nM | [6] 372 nM | [7] 332 nM | [19] 418 nM | [16] 66.2 nM | [8] 235 nM

COc1cc([C@@H]2c3cc4c(cc3[C@@H](O)C3COC(=O)C32)OCO4)cc(OC)c1O (stereo not given in full)
inactive: [1] | [2]
active: [3] 6.6 nM | [14] 26.4 nM | [4] 46.9 nM | [15] 1 nM | [17] 20.9 nM | [5] 8.3 nM | [18] 18.7 nM | [6] 18.7 nM | [19] 33.2 nM | [16] 4.2 nM | [8] 41.8 nM | [9] 118 nM

CCN1C[C@]2(OC(=O)c3ccccc3NC(C)=O)CC[C@H](OC)[C@@]34[C@H]5CC6[C@@H](OC)C[C@](O)(C(C[C@@H]23)[C@@H]14)[C@@]5(O)[C@@H]6OC
inactive: [1] | [2] | [3] | [14] | [4] | [15] | [17] | [18] | [19] | [8]

CC(C)N(CCNC(=O)CN1CCCC1=O)C(C)C
inactive: [1] | [2] | [10] | [11] | [12] | [13] | [3] | [14] | [4] | [15] | [17] | [5] | [18] | [7] | [19] | [8] | [9]

COc1ccc(C(=O)c2c(C)n(CCN3CCOCC3)c3cc(I)ccc23)cc1
inactive: [1] | [2] | [7]
active: [14] 16600 nM | [15] 11800 nM | [17] 23500 nM | [5] 18700 nM | [18] 18700 nM | [6] 18700 nM | [19] 13200 nM | [16] 11800 nM | [8] 8330 nM

CN(C)NC(=O)CCC(=O)O
inactive: [1] | [2] | [3] | [4] | [15] | [5] | [18] | [6] | [19] | [16]

CSCC[C@@H](NC(=O)[C@@H](Cc1ccccc1)NC(=O)CNC(=O)CNC(=O)[C@@H](N)Cc1ccc(O)cc1)C(=O)O
inactive: [1] | [2] | [3] | [14] | [4] | [15] | [17] | [5] | [7] | [19] | [8]

O=c1cccc2n1CC1CNC[C@H]2C1
inactive: [1] | [2] | [3] | [4] | [7] | [19] | [9]
active: [15] 13200 nM | [18] 13200 nM | [8] 14800 nM

CC(C)(O)C=CC(=O)[C@](C)(O)[C@H]1[C@H](O)C[C@]2(C)[C@@H]3CC=C4[C@@H](C=C(O)C(=O)C4(C)C)[C@]3(C)C(=O)C[C@@]12C
active: [3] 46.9 nM | [14] 16.6 nM | [4] 8.3 nM | [15] 41.8 nM | [17] 66.2 nM | [5] 296 nM | [18] 418 nM | [6] 59 nM | [7] 41.8 nM | [19] 105 nM | [16] 14.8 nM | [8] 14.8 nM | [9] 37.2 nM

CC(N[C@H]1C[C@H]1c1ccccc1)c1ccc2c(c1)OCCO2 (stereo not given in full)
inactive: [2] | [10] | [11] | [12] | [13] | [3] | [14] | [4] | [15] | [18] | [7] | [19] | [16] | [8]
active: [17] 8330 nM
